Measurements published in PubChem BioAssay AID1159506 (National Center for Advancing Translational Sciences (NCATS), 2015).
In all, about 59,000 sequences were measured (the read-out: median about -0.00055, lowest 2% from about -2 on). This excerpt belongs to a sample that is enriched for the lowest values.

Assay: Identification of proteins required for the processing of the EWS-FLI1 nascent transcript;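 also: robust z of luciferase light less the median z of siRNAs with the same seed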
Conditions: TC32 Ewing sarcoma NR0B1-luc vs CMV-luc (EWS-FLI1 target promoter against control promoter), 48 h; screened at 20 nM (by protocol)
In short: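 Readout: OneGlo luminescence, 48 h post-transfection, TC32-NR0B1-luc vs TC32-CMV-luc in parallel. siRNA 20 nM final, RNAiMax lipid, 600 cells/well; z-score-MAD transformed, then seed-adjusted.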

Sequence	seed-corrected z-score
UAAGAUAUCUGACCACUAG against ZNF620	0.641
UAUUUUGCAAUAUCUUCUC against SLU7	-0.229
UUUGGUGCACGUAACUUGG against C6orf203	-2.05
UCUUCGUCUGGGUCGUUUG against SIGLEC6	-0.384
UGUAGAGAUGCGGUGGUCC against BIRC5	-2.18
UAGCAUGUAACGUGUGACC against CNTNAP1	-0.734
UCUCUUCAUACUUAUUAGC against TEX43	-2.3
UAACUGUUUAGCGAUGUCC against TBC1D1	-2.09
UCUCGAAACACCCUACUCC against MKNK1	0.234
UCAGGAUGAUGUGUGGGAU against KRTAP5-11	-1.11
UGGAUUGUCAACACCAAUG against CCT2	-0.17
UACUCUGUUAGGAAGACCG against TECR	0.271
UGAUGGUUGAAAUACUGGU against CITED2	-2.05
UGAGUCAUAAGAAGGGUCU against FLI1	-6.98
AUCGUGAAGAGAUACUCCG against MAPKBP1	0.318
UGAUCUAUGAGUACGUCCG against SBNO1	-0.107
UCUGGAUCUGGUUUGCUGC against ZBTB3	-1.18
UUACAUUCUGAGCCCAUCC against HTR7	-0.311
UCAGGUACUCUAACACCGC against HIST1H2AC	-0.00982
UUCAAAUCCCUAUUAAAGC against ARFIP1	0.962
AUCCGUACGCCUCCGAUUC against PCSK4	-0.594
UUUUAGAAAGUUCAUGUCC against CD69	0.737

Sequence	seed-corrected z-score
AUGAUGCUAGGGUCGGUGC against E2F2	-0.689
AAGCUUGUAAGUAUAGACG against SF3B3	-2.14
UUACUGCUGAAUACAGACU against HRASLS	-2.09
UACAUUCUUGGUUUCAACC against LOC729860	1.84
UGUAUUAUCGUGUCCGAGC against CTNNBL1	-0.748
AAAGACACCGUAGCUGAGG against MFNG	-0.181
AAAGUCUCCAGUACGAUGU against MROH3P	1.9
UUUCUUAAUGGUGGUGCCC against SLC7A7	-0.929
AGUUGUCCAACCAAUAGUC against EDRF1	-3.95
UCUUGGAACAGGAUCUUCU against TAOK2	-0.173
AUAUGACCUACUACCAUCC against LURAP1	0.3
UUAAGACAUAUCCUGGUGC against YY1AP1	-2.26
UUGGUUAUUCGAAGAGCUG against ME1	-0.246
UUAAACUCCACGUCGUCAG against SIRPB1	-0.756
UUUCGAUUUAAAAGAGCCC against RALGPS1	1.28
UCAUCGUCUACUUCCAUUG against BPTF	-1.63
AGAUUGUUAAGCAGCGUGU against C7orf43	0.291
UUUCAUGCGACGGUUUUGG against HOXC4	-0.731
UUCGUAAGUGGUCCAGUUC against GSE1	1.07
UAAUCUGCAAGUCAAGUCU against LYSMD2	-1.06
UUCUCAUCAAACUCUACAC against OLFML3	0.213
AUCGGGAAGAGAGUGUAUC against PTAFR	0.45

Sequence	seed-corrected z-score
UUUGCAGCUAGUGAUGCGC against ABHD8	-0.567
AAGGUGUCGAUGUCCAUGG against MSLNL	-2.6
UGACUUUACCUCAAAGUUG against PRPF19	-0.0138
UGUUCUUGAACUGUAGUAC against RNF40	0.119
UUUAGGUAAAUGAACUCUC against ANGPTL2	0.169
UUCUUUGAUAGACUUCACC against FTMT	0.658
UCUAGUACUACAUUGGCUU against FLJ32255	-1.66
UGUUCUAUAGGUAACACUC against ZNF559	-0.628
UCCUCUGUAACCACACUCG against GPT2	-0.193
UGCAUGGUGAUAGUCAGGU against CD7	-0.0598
UUAAUCUUCAUCGUAAUAG against ZPLD1	-0.649
UCAAGUACAUUGCAGUUUG against PDK1	-0.235
UGACUGUUCACGGAAUUCU against TGM3	-0.755
UUUCGUAUAGAGCUUCUCC against DNAJC5B	-0.0232
UAUUCGCACAGGCUGAUUC against BBS12	0.0215
UCGGUAGUAGUAAUCGUGC against PNPLA1	0.335
UAUCUUUAUCAAAACCUCG against EFCAB1	-0.824
UUCUGGUAGAAGCAUUUCC against ZNF25	-1.93
UGUGGAUUCGCAUUCGUGC against WNT10B	-0.172
UUUCCGAAAAUUUAGUGGG against ATAD2	0.659
UAUUAUCCAGGAUUAAUUC against TMED5	0.444
AAAUCAACCAAUUAAAGUC against LOC403323	1.01

Sequence	seed-corrected z-score
UAGUAAGAAGAGUCAAUGC against PGA5	-0.472
UUAACUGCACCAUCAGUGU against S100A8	-3.04
UUAUAUUCAUCCUUGUGAC against CRKL	0.239
AUCUUGGUAACAAACUUGG against TRPV4	-3.43
UAGGUGAAGAUCUUGUUUC against COMMD10	-0.785
UAUGAUUUAAUCACCUCCU against LOC653513	0.00911
UCCCAGUUGUGGAUGAUCC against PLEKHM1	-0.204
UUGAACUAAACAUAUCAGC against TAB3	1.2
UUCUUUAUCUCGAUGAUGC against FAM117B	-3.46
UGAGAGUUAAAGGCCUUUC against ABHD14A	-2.97
UAGAAGAUAGGUGAAGUGA against DNAJC22	0.192
UAGUGGAAGACGGAAAAGU against SFN	-0.0924
AUAGAAUCGAUGGAAGUCC against CAMK2A	0.247
UGACGUACAGCAUUGACAG against PHLPP2	0.366
UGACUAAUAAGAAUGCCCG against SLC2A2	-0.863
UAGCUGUGUGGAUCAGUGC against LOC642502	-2.62
UGCGGUUGACCGUAUAGAC against KBTBD13	-2.49
ACCUCUUCAACAUCUAACC against GEMIN4	0.118
UGUCCAUCCGUCAUGAUGC against ANKRD60	0.777
UAGUCAACAAUGUCACAUC against ELOVL7	-0.576
UUCUUUGCCUCGCUUAUUC against OLFML2B	0.806
UAUAGUGAAGAGAUAUGCC against ADGRL2	0.229

Sequence	seed-corrected z-score
AACUUCUUCAAGGUAAUUG against PJA1	0.88
AACGGAAAUGCUGACAUCG against EPRS	-0.386
UUCCUGACGAGGUACACUG against GAS2L2	0.821
AUAAUAUGAUUCCUAAUCC against FAM188A	0.685
CACGUGGCUAUUGUGGAAC against COX6A2	-1.45
UCAGGAUCAUGAGUAGGCG against DEPDC5	1.12
UAUCCAUUUUCCUCUAUCC against FGF10	-0.261
UACAGGUAGACCUCGUGGG against UPK3A	0.24
UCAGUUUGUAGUCAGAGCC against AP3S2	0.309
UUUAGUGUCAGUUGAUUUG against CPXCR1	0.162
UCACUUGAUAACAAUCUCC against ZCWPW2	-0.645
AUAGUUCCUUUGACUAUGG against IKZF5	-0.306
UAAUGUACUUGAUCGCAGC against ASCL3	-1.12
UAUGUACUUCAGGCGCCUG against SLC35A2	0.271
UACUAGAGCAGUGUCUGAG against DNPH1	0.502
AUUGAUGUAUGACUCUUCC against DDX55	-0.91
UAGUUGUCCUGGUCGGAGC against LY6E	-2.61
AACUGAUUAAAAUCAGAGG against PIGG	0.269
AGUCUGAAUACCAUCCUUC against GATA1	-0.386
AAGAGCAGUAUAGCCCUUG against FAM219B	-2.73
AAACUUCCUAUUAUCGACC against SPRED2	-0.704
UCAUCAUCAAAGGCGAUGG against GDNF	-2.86

Sequence	seed-corrected z-score
UUCAUACUCAGGCAUAUCC against SEC23A	-0.651
UCAUUGUUGAUUUGGUCUC against 3-Sep	1.43
UGAGUACCGUGAUAAAUGC against TAS1R2	0.56
UUCAUACUGAAGAUUUUCC against ZNF157	-0.0023
UAGUUGUCAGUGAAGACUG against VIP	-2.09
UAUGAUGGAGGCGUAGUUC against MYCL	0.678
AUAGGUACCAGGUAUGAGC against FOXM1	0.087
UGUCAUAUACGCUCCAUAC against EYA4	-0.104
UAGCCCUCACCAUAGAUGC against SYNGR2	0.181
UAUACUAUUGGUAAGUGCA against SND1-IT1	-0.0514
AUUGUAUACAGCGAGUUCU against GP1BA	0.181
ACCUUAGUAAGAUCCAUUC against OSBPL9	0.727
UCAUGUGGCAUUUCUGGGA against LOC642852	-2.43
UUUGUCUCUGCGGAGGUUC against EIF3D	-0.479
AGACCUUAUACAGAGCUGC against CAPG	0.432
AAAAGCUCACGGAGAAUCC against LINC01433	1.28
UACCGGUCGAGGCUGAUCA against HRH2	-2.03
UACUAGGUACGAACCGUCC against PPTC7	-0.527
AUAGUGACCACCCUCAAUC against SPTA1	0.293
AAAGGUACUCUUGGGCAGG against EEF1G	-0.242
AAUGUGGUUGAGCUGAUCC against MAPK3	-2.13
AAUCAUGCCCUUUUUGUGG against FPR2	-2
